In all, about 310,000 compounds went through this assay and about 18,000 (5.8%) were called active. Inconclusive results (about 22%) are left out. Calls follow the shape of the dose curve; as a rule, active = well fitted inhibition curve with a large enough effect; inconclusive = small, poorly fitted or top-dose-only effect, or another doubt; inactive = no such curve, though single readings can be large or run the other way. The list comes from a sample in which actives are over-represented; it also holds similar structures and randomly drawn compounds.
experiment: Primary qHTS for delayed death inhibitors of the malarial parasite plastid, 48 hour incubation; conditions: P. falciparum luciferase growth in erythrocytes; series mostly up to 28.7 µM; activity change, negative = inhibition: at the top concentration
In short: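 Firefly luciferase activity from engineered P. falciparum reports growth; inhibitors lower the luminescent signal. Cultures contained 2% hematocrit erythrocytes at 0.1% final parasitemia.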
% is scaled to controls: 0 for no effect and ±100 for the full control effect; potency is read from the fitted curve at half-maximal effect.

Compound	activity change, negative = inhibition	Potency
CCc1noc(C)c1C(=O)N1CCCSC1=Nc1ccccc1OC	-6.15% (inactive)	–
O=C(O)c1cccc(S(=O)(=O)N2CC=C(c3ccccc3)CC2)c1	-23.1% (inactive)	–
Cc1ccc(NC(=O)CNCc2ccccn2)cc1S(=O)(=O)N(C)C	–	16.5 µM (active)
O=C1C(=O)N(CCN2CCOCC2)C(c2cccc(Cl)c2)/C1=C(/O)c1ccc2c(c1)OCO2 (configuration not stated)	79.2% (inactive)	–
COCC(C)OC(=O)c1c(N)n(CCCN2CCOCC2)c2nc3ccccc3nc12 (configuration not stated)	-7.36% (inactive)	–
Cc1ccc(C(=O)Nc2ccc(C)c(S(=O)(=O)N(C)C)c2)s1	241% (inactive)	–
CC(NCC(=O)Nc1ccccc1C(=O)NC1CC1)c1ccccc1Cl (configuration not stated)	–	9.28 µM (active)
Cc1ccc(NS(=O)(=O)c2ccc(C(C)(C)C)cc2)cn1	-7.91% (inactive)	–
Cn1c(=O)n(C)c2cc(S(=O)(=O)N3CCCc4ccccc43)ccc21	-12.1% (inactive)	–
O=C(c1cccnc1NCc1ccccc1)N1CCOCC1	6.15% (inactive)	–
O=C(CN1C(=O)NC2(CCCCC2)C1=O)NCCc1c[nH]c2ccccc12	-11% (inactive)	–
Cc1c(C)c2ccc(OCC(=O)N3CCN(c4cccc(Cl)c4)CC3)cc2oc1=O	11.4% (inactive)	–
CC(=O)Nc1ccc(NS(=O)(=O)c2ccc3c(c2)NC(=O)CC(=O)N3)cc1	19.7% (inactive)	–
CC(C)C[C@H](NC(=O)C1CCC(CNC(=O)[C@@H]2CCCN2C(=O)OC(C)(C)C)CC1)C(=O)O (some centres not stated)	5.48% (inactive)	–
COc1ccc(NC(=O)c2cccc3c2C(=O)N(CC2CCCO2)C3)cc1OC (configuration not stated)	-17.8% (inactive)	–
Cc1ccc(C)c(NC(=O)c2cc(-c3cc(C)cc(C)c3O)n[nH]2)c1	-16% [at 0.00184 µM] (inactive)	–
CC1=C(C(=O)OCC2CCCCC2)C(c2ccc(F)cc2)NC(=O)N1 (configuration not stated)	29.1% (inactive)	–
COc1cc(C(C)=O)ccc1OC(C)C(=O)Nc1ccc(S(=O)(=O)N2CCCC2)cc1 (configuration not stated)	-18.1% (inactive)	–
Cc1ccc(S(=O)(=O)CC(=O)Nc2nnc(C)s2)cc1	-2.59% (inactive)	–
Oc1c(C(c2ccccn2)N2CCOCC2)ccc2cccnc12 (configuration not stated)	–	9.28 µM (active)
CC1CCCC(C)N1C(=O)CN1CCN(c2nc(-c3ccc(F)cc3)cs2)CC1 (configuration not stated)	–	11.7 µM (active)
CCc1ccc2c(c1)C(c1ccc([N+](=O)[O-])cc1)=NNC(c1ccccc1)=N2	4.15% (inactive)	–
COC(=O)c1ccc(NCC(=O)N2CCCCCC2)cc1	190% (inactive)	–
COc1cc2c(cc1OC)C(c1cccc([N+](=O)[O-])c1)=NCC2	-14.1% (inactive)	–
CC(O)c1nc2ccccc2n1Cc1ccc([N+](=O)[O-])cc1 (configuration not stated)	-3.37% (inactive)	–
Cc1cc(C)n(CCNS(=O)(=O)c2ccc(Cl)cc2)n1	-7.98% (inactive)	–

Compound	activity change, negative = inhibition	Potency
Cc1ccc(NC(=O)c2cccc(S(=O)(=O)N3CCCc4ccccc43)c2)nc1	–	4.15 µM (active)
N#C[C@]1(S(=O)(=O)c2ccccc2)C[C@@H]2ON=C(c3cccc(Br)c3)[C@@H]2C1	-5.53% (inactive)	–
C=CCn1c(=NC(=O)c2ccc(S(=O)(=O)N3CCCC3)cc2)sc2cc(NC(C)=O)ccc21	–	1.85 µM (active)
O=S(=O)(c1ccc2c(c1)OCCO2)N1CCc2ccccc21	-4.28% (inactive)	–
CC1(C)O[C@H]2CC(=O)OCC23[C@H]2CC[C@@]4(C)[C@H](c5ccoc5)OC(=O)[C@H]5O[C@]54[C@]2(C)C(=O)C[C@@H]13 (some centres not stated)	-1.57% (inactive)	–
CCOC(=O)C1=C(c2ccccc2)NC(=O)NC1c1cc(OC)c(OC)cc1OC (configuration not stated)	4.34% (inactive)	–
CC1CCN(C(=O)c2cccc(S(=O)(=O)N3CCCc4ccccc43)c2)CC1	-65.1% (inactive)	–
COc1cccc(-c2nnc(SCCOc3ccc4c(C)cc(=O)oc4c3)o2)c1	40.1% (inactive)	–
CCOC(=O)c1c(N)n(Cc2ccccc2)c2nc3ccccc3nc12	–	9.28 µM (active)
COc1ccccc1C1SCCN1C(=O)c1ccc([N+](=O)[O-])cc1 (configuration not stated)	-5.95% (inactive)	–
O=C(NC1CCCCC1)c1ccc(-c2ccc(Cl)cc2)o1	129% (inactive)	–
O=C(c1ccc(Br)o1)N1CCN(CCOc2ccccc2)CC1	2.93% (inactive)	–
Cc1cc(=O)oc2ccc(OCC(=O)O)cc12	-2.39% (inactive)	–
CCCC(NC(=O)c1ccccc1)c1nc2ccccc2n1Cc1ccc(C(=O)OC)o1 (configuration not stated)	–	13.1 µM (active)
CCN(CC(=O)Nc1ccccc1OC)C(=O)CC1CC2CCC1C2 (configuration not stated)	-19% (inactive)	–
O=C(CN1CCN(c2nc(-c3ccccc3)cs2)CC1)NCc1ccc2c(c1)OCO2	-11.5% (inactive)	–
CC(C)c1ccc(S(=O)(=O)NC2CCCC2)cc1	21.3% (inactive)	–
CC(Oc1ccccc1)C(=O)Nc1c2c(nn1-c1ccccc1)CS(=O)C2 (configuration not stated)	5.06% (inactive)	–
O=C(CN(C(=O)CNC(=O)c1cccs1)c1cccc(F)c1)NC1CCCCC1	-4.17% (inactive)	–
COCCN1CCn2c(nc3cc(NS(C)(=O)=O)ccc32)C1	30.5% (inactive)	–
Cn1ccnc1SCC(=O)Nc1ccc2c(c1)OCCO2	67.6% (inactive)	–
Cc1ccccc1C(=O)N1CCC(C(=O)Oc2ccc(C#N)cc2)CC1	10% (inactive)	–
COc1ccc(CC2(CO)CCN(Cc3cnn(C)c3)CC2)cc1	2.96% (inactive)	–
CCc1ccc2c(c1)C1(NN=C(c3ccccc3)S1)C(=O)N2 (configuration not stated)	–	3.7 µM (active)
Cc1ccccc1/C=C\c1nc(O)c([N+](=O)[O-])c(=O)[nH]1	-10.1% [at 0.00184 µM] (inactive)	–
CC(C)c1ccc(C(=O)OC2CCOC2=O)cc1 (configuration not stated)	11.3% (inactive)	–

Compound	activity change, negative = inhibition	Potency
CCOC(=O)Nc1ccc(NC(=O)OCC)cc1	56% (inactive)	–
O=c1[nH]c(/C=C\c2cccc(C(F)(F)F)c2)nc(O)c1[N+](=O)[O-]	–	9.28 µM (active)
CC(=O)c1cccc(CN2CCC(CO)(Cc3ccccc3)CC2)c1	-7.63% (inactive)	–
Cn1c(CCc2ccccc2)nnc1SCC(N)=O	2.6% (inactive)	–
Cc1sc2ncn(CC(=O)NCCCC(=O)N(C)Cc3ccccc3)c(=O)c2c1C	15.5% (inactive)	–
Cc1cccc(NC(=O)COC(=O)CCc2ccccc2)c1C	20.4% (inactive)	–
Cc1cc(=O)oc2cc(OCCC[n+]3ccccc3)ccc12	–	5.22 µM (active)
O=C(NC(=S)NC1CCS(=O)(=O)C1)c1cccc([N+](=O)[O-])c1 (configuration not stated)	11.5% (inactive)	–
O=C(CN1CCCCC1)Nc1ccccc1C(=O)NC1CC1	14% (inactive)	–
O=C(NCCCn1ccnc1)/C(=C\c1ccccc1F)NC(=O)c1ccccc1	13.2% (inactive)	–
C[C@H](NC(=O)OC(C)(C)C)c1nnc(SCC(=O)Nc2ccc(Br)cc2)o1	-5.28% (inactive)	–
COc1ccc(C)cc1NC(=O)CNCc1cccs1	3.51% (inactive)	–
CN(C(=O)COC(=O)c1nc(Cl)ccc1Cl)C1CCS(=O)(=O)C1 (configuration not stated)	2.04% (inactive)	–
NS(=O)(=O)c1ccc(CNC(=O)c2cccc(S(=O)(=O)N3CCc4ccccc43)c2)cc1	–	14.7 µM (active)
O=C(COc1ccccc1Cl)Nc1ccccc1C(=O)NC1CC1	-4.82% (inactive)	–
Cc1nc2sc(C(c3ccco3)N3CCOCC3)c(O)n2n1 (configuration not stated)	1.8% (inactive)	–
CN1CCN(S(=O)(=O)c2cccc(C(=O)N3CCc4ccccc43)c2)CC1	7.8% (inactive)	–
CCCc1cc(=O)[nH]c(SCC(=O)N2C(C)CCCC2C)n1 (configuration not stated)	10.6% (inactive)	–
COc1ccc(C(=O)N2CCc3cc(OC)c(OC)cc3C2c2cccc([N+](=O)[O-])c2)cc1 (configuration not stated)	–	6.57 µM (active)
O=C1Nc2ccccc2C12Nc1ccccc1S2 (configuration not stated)	-8.82% (inactive)	–
CCOC(=O)C1=C(CNC2CCCCC2)NC(=O)NC1c1cc(C)ccc1C (configuration not stated)	–	10.4 µM (active)
CC(=O)c1c(C)n(-c2ccc(N(C)C)cc2)c2ccc(OCC(N)=O)cc12	–	11.7 µM (active)
O=c1cc(O)c(-c2cccc(C(F)(F)F)c2)c(Cl)[nH]1	9.62% (inactive)	–
CCCCCC(=O)NC(=S)NNC(=O)c1ccc([N+](=O)[O-])cc1	11.8% (inactive)	–
COc1ccc(CNC(=O)C(=O)N2CCC3(CC2)OCCN3S(=O)(=O)c2ccc(C)cc2)cc1	5.34% (inactive)	–
Cn1c(CCNS(=O)(=O)c2ccc(F)cc2)nnc1SCc1cccnc1	-12.3% (inactive)	–

Compound	activity change, negative = inhibition	Potency
O=C(/C=C/c1cccs1)c1cc(Cl)ccc1OC(=O)N1CCOCC1	–	10.4 µM (active)
COc1ccccc1/C=C/CN1CCC(CO)(Cc2ccccc2)CC1	–	11.7 µM (active)
O=C(Nc1ccccc1Cl)NC1(C(=O)N2CCOCC2)CCCCC1	-1.75% (inactive)	–
Cc1ccc(NC(=O)c2cccs2)cc1S(=O)(=O)N(C)C	6.38% (inactive)	–
Cc1c(C(=O)Nc2ccccn2)oc2ccc(Br)cc12	132% (inactive)	–
O=C(Cn1nc(CNc2ccc(Cl)cc2)[n+]2c1CCCCC2)c1ccc(Cl)cc1	–	1.04 µM (active)
CCN(CC(=O)Nc1ccc(NC(C)=O)cc1)C(=O)C1CC(=O)N(Cc2ccc(C)cc2)C1 (configuration not stated)	3.06% (inactive)	–
CCC(C)(C)NC(=O)CN(C(=O)CCC(=O)Nc1nccs1)c1ccc2c(c1)OCO2	-19.2% (inactive)	–
C=CCn1c(=NC(=O)c2cccs2)sc2cc(NC(C)=O)ccc21	105% (inactive)	–
CCC(=O)Nc1c(S(=O)(=O)c2ccccc2)c2nc3ccccc3nc2n1Cc1ccccc1	-9.82% (inactive)	–
CC(C)(C)OC(=O)Nc1ccc([C@@H](NC(=O)OC(C)(C)C)C(=O)OC(C)(C)C)cc1	–	2.08 µM (active)
Cc1ccc(OCCNC(=O)CNC(=O)c2ccc(C)c(C)c2)cc1	6% (inactive)	–
Cc1ccc(S(=O)Cc2ccc(C(=O)N3CCN(C4CCCCC4)CC3)o2)cc1 (configuration not stated)	8.56% (inactive)	–
O=C(Cn1ncc(N2CCCC2)c(Br)c1=O)c1ccc(Cl)cc1	94.5% (inactive)	–
CCCn1c(C(Cc2ccccc2)NC(=O)COC)nc2ccccc21 (configuration not stated)	-6.33% (inactive)	–
CN(Cc1ccccc1Cl)C(=O)C1CCC(=O)N(CCc2cccc(F)c2)C1 (configuration not stated)	-19.1% (inactive)	–
CCOC(=O)c1c(C)oc2ccc(OCC(=O)N(CC)CC)cc12	-5.17% (inactive)	–
CC(C)CC(=O)NC(=S)NNC(=O)c1cccc([N+](=O)[O-])c1	–	14.7 µM (active)
O=C(Oc1cccc(C(=S)N2CCOCC2)c1)c1cccc(Cl)c1	10.5% (inactive)	–
CCOc1ccc(C(=O)Nc2ccc(S(=O)(=O)Nc3cc(C)on3)cc2)cc1	5.82% (inactive)	–
Cc1cc(C(=O)Nc2nnc(C3CC3)s2)c(C)s1	234% (inactive)	–
O=C(c1cccs1)N1CCN(C(=O)N2CCOCC2)CC1	16.9% (inactive)	–
CC(=O)c1c(C)n(-c2ccc(C)cc2)c2ccc(O)cc12	15.2% (inactive)	–
O=C(Nc1sc2c(c1C(=O)O)CCC2)c1ccccc1F	50.4% (inactive)	–

From PubChem BioAssay AID504832 (National Center for Advancing Translational Sciences (NCATS), 2011)
